Test results as given in ChEMBL document CHEMBL1201862, “PubChem BioAssay data set” (2004).
The whole screen tested about 400,000 compounds, of which about 2,100 (0.53%) were called active. Inconclusive results (about 14%) are left out. How the calls were made is not given here. The full list was thinned out, with actives kept by preference.

Molecular target: Ataxin-2 (Homo sapiens) (UniProt Q99700)
Assay: qHTS for Inhibitors of ATXN expression.
Assay type: functional

Sequence of Ataxin-2 (Homo sapiens) (Q99700 whole entry): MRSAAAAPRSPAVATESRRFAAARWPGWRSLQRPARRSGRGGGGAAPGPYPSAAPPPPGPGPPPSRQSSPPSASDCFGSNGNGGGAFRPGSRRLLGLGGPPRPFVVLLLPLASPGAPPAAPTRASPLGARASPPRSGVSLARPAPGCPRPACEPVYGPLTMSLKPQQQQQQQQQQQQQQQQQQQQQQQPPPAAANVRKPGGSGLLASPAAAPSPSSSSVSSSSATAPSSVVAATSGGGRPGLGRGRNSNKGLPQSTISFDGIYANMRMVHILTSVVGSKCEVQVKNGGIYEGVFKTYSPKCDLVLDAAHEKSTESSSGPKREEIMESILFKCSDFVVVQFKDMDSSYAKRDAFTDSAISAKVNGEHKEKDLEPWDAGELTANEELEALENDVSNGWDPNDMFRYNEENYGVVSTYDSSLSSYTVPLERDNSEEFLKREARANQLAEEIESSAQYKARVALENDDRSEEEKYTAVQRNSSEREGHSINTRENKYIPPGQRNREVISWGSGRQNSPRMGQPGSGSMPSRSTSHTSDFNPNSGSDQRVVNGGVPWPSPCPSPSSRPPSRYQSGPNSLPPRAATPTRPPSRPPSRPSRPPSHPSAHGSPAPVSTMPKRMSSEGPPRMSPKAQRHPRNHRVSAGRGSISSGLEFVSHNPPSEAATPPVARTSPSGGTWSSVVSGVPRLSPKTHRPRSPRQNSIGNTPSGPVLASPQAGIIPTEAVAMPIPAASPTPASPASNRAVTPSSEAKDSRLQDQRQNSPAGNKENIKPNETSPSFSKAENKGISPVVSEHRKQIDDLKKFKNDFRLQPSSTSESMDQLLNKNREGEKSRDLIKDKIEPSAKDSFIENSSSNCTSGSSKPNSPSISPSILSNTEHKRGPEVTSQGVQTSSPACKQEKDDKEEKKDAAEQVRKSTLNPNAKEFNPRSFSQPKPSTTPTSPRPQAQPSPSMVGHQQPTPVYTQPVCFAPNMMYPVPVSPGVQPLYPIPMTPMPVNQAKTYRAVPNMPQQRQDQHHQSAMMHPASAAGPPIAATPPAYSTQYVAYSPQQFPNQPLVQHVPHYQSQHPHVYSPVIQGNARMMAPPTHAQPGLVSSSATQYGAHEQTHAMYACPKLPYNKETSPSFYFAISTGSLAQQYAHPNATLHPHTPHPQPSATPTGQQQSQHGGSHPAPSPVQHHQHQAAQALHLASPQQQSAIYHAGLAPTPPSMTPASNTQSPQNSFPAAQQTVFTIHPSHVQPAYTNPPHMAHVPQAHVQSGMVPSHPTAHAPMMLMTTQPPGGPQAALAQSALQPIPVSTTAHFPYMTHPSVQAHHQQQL

Row | Structure (SMILES) | Potency
1 | CCCCC[C@@H](C)N1C[C@H](COCc2ccccc2)Oc2cc(N3CCC[C@H]3CO)ccc2S1(=O)=O | 10 µM (active)
2 | CCOc1ccc(C2C(C#N)=C(N)Oc3cc(O)ccc32)cc1OCC (stereo unspecified) | inactive
3 | CCc1nc2ccc(C(=O)NCc3ccccc3OC)cn2c1N(C)Cc1ccc(OC)cc1 | 17.8 µM (active)
4 | CCCCCc1cc(=O)oc2c(C(CCN3CCCC(C)C3)c3ccc4c(c3)OCO4)c(OC)cc(OC)c12 (stereo unspecified) | 35.5 µM (active)
5 | O=C(O)Cc1sc(Nc2ccccc2)nc1-c1ccccc1 | inactive
6 | O=C(/C=C/c1cc(Br)ccc1O)c1ccco1 | 39.8 µM (active)
7 | Cc1onc(-c2ccccc2)c1C(=O)OCCOc1ccccc1F | inactive
8 | CC(C)c1ccc(C2=CC(c3ccc(C(C)C)cc3)n3nnnc3N2)cc1 (stereo unspecified) | inactive
9 | CC(C)C(Cl)=NOC(=O)Nc1ccc(S(N)(=O)=O)cc1 | 21.2 µM (active)
10 | Cc1cc(Cl)cc(C)c1OCC(=O)NC1CCCCCC1 | inactive
11 | CCN(C(=O)COC(=O)c1ccc(OC)c(S(=O)(=O)N(C)Cc2ccccc2)c1)C1CCS(=O)(=O)C1 (stereo unspecified) | inactive
12 | O=C1C=CC(c2c[nH]c3ccccc23)CC1 (stereo unspecified) | 35.5 µM (active)
13 | COc1c2ccccc2nc2ccccc12 | inactive
14 | COc1ccccc1-n1c(N)c(C(=O)NCC2CCCO2)c2nc3ccccc3nc21 (stereo unspecified) | inactive
15 | O=C(CCCCC(=O)NN=Cc1ccc(Cl)cc1)NN=Cc1ccc(Cl)cc1 | 39.8 µM (active)
16 | COc1ccc(CNCCSc2nnnn2C)c(OC)c1OC | inactive
17 | CCN1C(=O)CC(c2ccccc2)N(C2CCCC2)c2nc(Nc3ccc(C(=O)NC4CCN(C)CC4)cc3OC)ncc21 (stereo unspecified) | 25.1 µM (active)
18 | Cc1ccc(-c2ocnc2C(=O)Nc2nc(C)cs2)cc1 | inactive
19 | COc1cccc(/C=C2/CCC(CN(C)C)C2=O)c1 (stereo unspecified) | 9.47 µM (active)
20 | CN(C)c1ccc(C=Cc2nccc3ccccc23)cc1 | inactive
21 | CCn1c2ccccc2c2cc(CNCc3ccc(OC)cc3OC)ccc21 | 42.3 µM (active)

Row | Structure (SMILES) | Potency
22 | CC(=O)N1c2c(cc(Br)cc2S(=O)(=O)NCc2ccc(C)cc2)CC1C (stereo unspecified) | inactive
23 | C[C@H](CO)N1C[C@H](C)[C@@H](CN(C)Cc2ccc(Cl)c(Cl)c2)Oc2c(NC(=O)C3CC3)cccc2C1=O | 28.2 µM (active)
24 | CCCCc1c(-c2ccccc2)ncn1CCc1ccccc1OC | 35.5 µM (active)
25 | CCCn1nc(NC(=O)c2ccco2)c2cc3ccccc3nc21 | inactive
26 | CCOC(=O)C1CCCN(C(=O)c2sc3nc4n(c(=O)c3c2C)CCC4)C1 (stereo unspecified) | inactive
27 | CCCCc1c(-c2ccccc2OC)ncn1CCc1ccc(OC)cc1 | 39.8 µM (active)
28 | CNS(=O)(=O)c1ccc2c3c(cccc13)C(=O)N2C | inactive
29 | Cc1cccc(NC(=O)c2c(C)nn(-c3ccccc3)c2Cl)c1 | inactive
30 | CC(C)=CCC/C(C)=C/CNC(=O)CC1C[C@H](C(=O)N2CCOCC2)[C@@]2(C)c3[nH]c4ccccc4c3CCN2C1=O (stereo partly specified) | 31.6 µM (active)
31 | CN(C)c1ccc2c(O)ccnc2c1 | inactive
32 | CCOc1ccc(C2=CC(c3ccccc3)n3ncnc3N2)cc1 (stereo unspecified) | inactive
33 | CNC(=O)c1cc2c(=O)n3cccc(C)c3nc2n(C(C)C)c1=N | inactive
34 | COc1ccc(C2=NS(=O)(=O)N(C)C(C(=O)NC3CCCC3)=C2)cc1 | inactive
35 | Cc1c(-c2ccccc2)c(=O)oc2c(CN3CCN(C)CC3)c(O)ccc12 | inactive
36 | COc1ccc(/N=c2\oc3cc(O)ccc3cc2C(=O)NCC2CCCO2)c(OC)c1 (stereo unspecified) | inactive
37 | CCOC(=O)Nc1ccc2c(c1)C(=NNC(N)=S)c1ccccc1-2 | 31.6 µM (active)
38 | O=S(=O)(c1ccccc1)N1CCN=C1SCc1cccnc1 | inactive
39 | COc1ccc(-n2cc(C(=O)c3cc(Cl)ccc3O)cc(C#N)c2=O)cc1 | inactive
40 | CCCCCCn1c(=O)[nH]c2nc3cc(N)c(C)cc3nc2c1=O | inactive
41 | CC1=CC(C)(C)Nc2ccc(OC(=O)CN3C(=O)c4ccccc4C3=O)cc21 | 25.1 µM (active)
42 | Cc1c(CCOC(=O)C23CC4CC(CC(C4)C2)C3)sc[n+]1CC#N | 31.6 µM (active)

Row | Structure (SMILES) | Potency
43 | CC[n+]1c(/C=C2\SC(c3ccccc3C)=CN2C)sc2ccccc21 | inactive
44 | Cc1c(O)ccc2c(-c3ccccc3)cc(=O)oc12 | inactive
45 | CCc1ccc(C(=O)Cn2ccsc2=N)cc1 | inactive
46 | COC(=O)CCS(=O)(=O)c1nc(-c2ccccc2)cc(C(F)(F)F)n1 | 39.8 µM (active)
47 | CCOc1ccc(-n2c(C)cc(/C=N/NC(=O)C(N)=O)c2C)cc1 | inactive
48 | CC1CCN(c2ccc3c(c2)S(=O)(=O)c2cccc(C(=O)NCc4cccc(F)c4)c2C3=O)CC1 | inactive
49 | COC(=O)c1ccc(COc2cccn3c(N(C)C(=O)CCC4CCCC4)c(C)nc23)cc1 | 35.5 µM (active)
50 | C=Cc1ccc(Cn2c(C(=O)O)c(CNC3CCCC3)c3ccc(C)cc32)cc1 | 44.7 µM (active)
51 | COc1ccc(N(CC(=O)Nc2ccccc2Cl)S(=O)(=O)c2ccc(C)cc2)cc1OC | inactive
52 | CCOc1cc2c(cc1/C=C1/NC(=O)N(CC(=O)OC)C1=O)OCO2 | inactive
53 | CN(C)c1nc(NCc2ccccc2)nc(N/N=C/c2ccc(Cl)cc2Cl)n1 | inactive
54 | O=C(C[C@H]1C[C@H](C(=O)N2CCOCC2)[C@@]2(CCC3CCCC3)c3[nH]c4cc(-c5ccco5)ccc4c3CCN2C1=O)NCCN1CCOCC1 | 35.5 µM (active)
55 | Cc1ccc(S(=O)(=O)Nc2ccccc2/C=N/c2nc3ccccc3n2C(C)C)cc1 | inactive
56 | Cc1ccccc1OCC(=O)OCC(=O)c1ccc[nH]1 | inactive
57 | Cc1ccc(S(=O)(=O)N2CCCC(CCC(=O)NCc3ccccc3F)C2)s1 (stereo unspecified) | inactive
58 | O=C1c2cccnc2C(=O)N1Cc1ccc(F)cc1S(=O)(=O)NCc1ccco1 | inactive
59 | CNC(=S)N/N=C(\C)c1ccc2c(c1)OCO2 | 44.7 µM (active)
60 | N#Cc1c(N)n(CCOC(=O)c2ccc(Cl)cc2)c2nc3ccccc3nc12 | inactive
61 | CCN(CCNC(=O)C1CCC(=O)N1Cc1ccc(C)cc1)c1ccccc1 (stereo unspecified) | inactive
